Results: PubChem BioAssay (Tox21)
Inconclusive results are not listed. Active and inactive are the calls of the source. Unless noted, calls follow the shape of the full dose curve.

How the values were obtained:
[1] = target: Acetylcholinesterase (Homo sapiens) (UniProt P22303); test: Acetylcholinesterase (AChE) small molecule antagonists: enzyme-based qHTS assay (AID 1347397); details: Potency: AChE enzyme activity inhibition; outcome: AChE enzyme activity inhibition; also: % is scaled to controls: 0 for no effect and ±100 for the full control effect; nearly all actives have a fitted effect of over 55% in size
Sequence of Acetylcholinesterase (Homo sapiens) (P22303 whole entry, looked up): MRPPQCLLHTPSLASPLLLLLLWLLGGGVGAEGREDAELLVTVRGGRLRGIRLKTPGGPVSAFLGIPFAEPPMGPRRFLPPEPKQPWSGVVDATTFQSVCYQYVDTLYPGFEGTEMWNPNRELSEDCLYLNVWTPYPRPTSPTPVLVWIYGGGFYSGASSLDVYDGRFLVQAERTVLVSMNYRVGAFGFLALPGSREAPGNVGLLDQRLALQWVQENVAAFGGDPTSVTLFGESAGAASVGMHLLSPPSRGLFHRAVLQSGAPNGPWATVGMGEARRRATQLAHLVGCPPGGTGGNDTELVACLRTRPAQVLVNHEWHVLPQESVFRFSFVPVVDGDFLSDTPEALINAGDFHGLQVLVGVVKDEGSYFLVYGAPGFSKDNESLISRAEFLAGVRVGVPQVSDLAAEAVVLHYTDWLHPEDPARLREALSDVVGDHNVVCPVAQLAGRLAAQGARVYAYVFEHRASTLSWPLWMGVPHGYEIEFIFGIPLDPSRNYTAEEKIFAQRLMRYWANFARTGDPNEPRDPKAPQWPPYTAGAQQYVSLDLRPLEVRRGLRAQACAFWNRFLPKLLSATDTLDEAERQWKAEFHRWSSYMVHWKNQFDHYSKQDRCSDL
Procedure, shortened: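 Compound or DMSO vehicle was pin-transferred onto recombinant human AChE (50 mU/mL as dispensed) and left 30 min at room temperature. Acetylthiocholine with DTNB then started the reaction, read colorimetrically 10 min later.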

[2] = target: Acetylcholinesterase (Homo sapiens) (UniProt P22303); test: Acetylcholinesterase (AChE) small molecule antagonists: fluorescence cell-based qHTS assay (AID 1347398); details: Potency: AChE activity; outcome: AChE activity; also: % is scaled to controls: 0 for no effect and ±100 for the full control effect; nearly all actives have a fitted effect of over 50% in size
Procedure, shortened: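 Using neuroblastoma SH-SY5Y cells as the enzyme source, test chemicals are preincubated 30 min at 37 C; AChE-driven acetylthiocholine cleavage is then quantified by thiocholine-dependent Thiolite Green fluorescence after 40 min at room temperature.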

[3] = target: Acetylcholinesterase (Homo sapiens) (UniProt P22303); test: Acetylcholinesterase (AChE) small molecule antagonists: enzyme-based qHTS assay with human liver microsomes (AID 1347399); details: Potency: qHTS inhibition; outcome: qHTS inhibition; also: % is scaled to controls: 0 for no effect and ±100 for the full control effect; nearly all actives have a fitted effect of over 60% in size
Procedure, shortened: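 Recombinant human AChE (50 mU/mL in the enzyme mix) and human liver microsomes (0.25 mg/mL final) were preincubated with compound and NADPH (0.25 mg/mL final) for 30 min at 37 C. Acetylthiocholine/DTNB was then added; thiocholine was read colorimetrically after 10 min at room temperature.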

[4] = qHTS assay for small molecules that induce genotoxicity in human embryonic kidney cells expressing luciferase-tagged ATAD5 (AID 651632; active = well fitted curve in the direction sought with a large enough effect in the repeat runs; an effect the other way counts as inactive or inconclusive; also: % is scaled to controls: 0 for no effect and ±100 for the full control effect; nearly all actives have a fitted effect of over 15% in size)
Procedure, shortened: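 Test compounds were delivered by pin tool onto HEK293T reporter cells (2,000/well) expressing ATAD5 fused to luciferase. After 16 hr at 37C, 5% CO2, Amplite was added for 30 min at room temperature and luminescence was measured.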

[5] = qHTS assay for small molecule agonists of the p53 signaling pathway - cell viability (AID 651633); also: potency is read from the fitted curve at half-maximal effect; nearly all actives have a fitted effect of over 30% in size
Procedure, shortened: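 p53RE-bla cells, seeded at 4,000 per well and rested 5 h at 37 C/5% CO2, received compounds in DMSO for 16 h at 37 C. CellTiter-Glo was then added, and luminescence was read after 30 min at room temperature to gauge cytotoxicity.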

[6] = qHTS assay for small molecules that induce genotoxicity in human embryonic kidney cells expressing luciferase-tagged ATAD5 - cell viability (AID 651634); also: potency is read from the fitted curve at half-maximal effect; nearly all actives have a fitted effect of over 25% in size
Procedure, shortened: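 Quantitative high-throughput format. HEK293T cells expressing ATAD5 fused to luciferase were plated at 2,000 cells/well and treated 15.5 hr with compound versus DMSO. Viability was determined by fluorescent live-cell protease substrate, 30 min at 37C.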

[7] = qHTS assay for small molecule disruptors of the mitochondrial membrane potential (AID 720635; active = well fitted curve in the direction sought with a large enough effect in the repeat runs; an effect the other way counts as inactive or inconclusive; also: potency is read from the fitted curve at half-maximal effect)
Procedure, shortened: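 HepG2 cells (2,000/well) attached overnight at 37C, then took compound for 1 hr at 37C, 5% CO2. Mito-MPS dye was added for 30 min; fluorescence was read at 490/535 nm (monomers) and 540/590 nm (aggregates).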

[8] = qHTS assay to test for compound auto fluorescence at 535 nm (green) in HepG2 cells (AID 720675; active = well fitted curve in the direction sought with a large enough effect in the repeat runs; an effect the other way counts as inactive or inconclusive; also: % is scaled to controls: 0 for no effect and ±100 for the full control effect)
[9] = qHTS assay to test for compound auto fluorescence at 460 nm (blue) in HEK293 cells (AID 720678; active = well fitted curve in the direction sought with a large enough effect in the repeat runs; an effect the other way counts as inactive or inconclusive; also: % is scaled to controls: 0 for no effect and ±100 for the full control effect)
Procedure, shortened: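 HEK293, 2,000 cells/well, 10% dialyzed FBS; attach 4-5 hr 37C; pin compound or DMSO; o/n 37C/5% CO2; fluorescence 405/460 nm; triamterene-equivalent units.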

[10] = qHTS assay to test for compound auto fluorescence at 590 nm (red) in HEK293 cells (AID 720679; active = well fitted curve in the direction sought with a large enough effect in the repeat runs; an effect the other way counts as inactive or inconclusive; also: % is scaled to controls: 0 for no effect and ±100 for the full control effect)
Procedure, shortened: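 Intensity at 540nm excitation and 590nm emission is reported as Rose Bengal sodium-equivalent autofluorescence. Measurements followed overnight exposure (37C, 5% CO2) of HEK293 cells, 2,000 per well, to 23 nL compound.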

[11] = qHTS assay to test for compound auto fluorescence at 535 nm (green) in HEK293 cells (AID 720680; active = well fitted curve in the direction sought with a large enough effect in the repeat runs; an effect the other way counts as inactive or inconclusive; also: % is scaled to controls: 0 for no effect and ±100 for the full control effect)
[12] = qHTS assay to test for compound auto fluorescence at 460 nm (blue) in HEK293 cell free culture (AID 720681; active = well fitted curve in the direction sought with a large enough effect in the repeat runs; an effect the other way counts as inactive or inconclusive; also: % is scaled to controls: 0 for no effect and ±100 for the full control effect)
Procedure, shortened: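 Test compounds were pinned into cell-free culture medium (DMEM with 10% FBS) and fluorescence was read directly at Ex/Em 405/460 nm. Signals were expressed as fluorescence equivalents of triamterene, with DMSO vehicle as control.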

[13] = qHTS assay to test for compound auto fluorescence at 535 nm (green) in HEK293 cell free culture (AID 720682; active = well fitted curve in the direction sought with a large enough effect in the repeat runs; an effect the other way counts as inactive or inconclusive; also: % is scaled to controls: 0 for no effect and ±100 for the full control effect)
Procedure, shortened: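 Cell-free medium (DMEM, 10% FBS) receives compound or DMSO by pintool. Plate read directly at Ex 485/Em 535 nm. Signal converted to fluorescein equivalency.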

[14] = qHTS assay to test for compound auto fluorescence at 590 nm (red) in HEK293 cell free culture (AID 720683; active = well fitted curve in the direction sought with a large enough effect in the repeat runs; an effect the other way counts as inactive or inconclusive; also: % is scaled to controls: 0 for no effect and ±100 for the full control effect)
Procedure, shortened: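 Tox21 10K library compounds were pinned into cell-free DMEM with 10% FBS and fluorescence was read at excitation 540 nm. Activity is expressed as Rose Bengal sodium equivalency.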

[15] = qHTS assay to test for compound auto fluorescence at 590 nm (red) in HepG2 cell free culture (AID 720684; active = well fitted curve in the direction sought with a large enough effect in the repeat runs; an effect the other way counts as inactive or inconclusive; also: % is scaled to controls: 0 for no effect and ±100 for the full control effect)
Procedure, shortened: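 Ex 540 / Em 590 nm read of compound in cell-free MEM (10% FBS). Rose Bengal sodium reference.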

[16] = qHTS assay to test for compound auto fluorescence at 460 nm (blue) in HepG2 cell free culture (AID 720685; active = well fitted curve in the direction sought with a large enough effect in the repeat runs; an effect the other way counts as inactive or inconclusive; also: % is scaled to controls: 0 for no effect and ±100 for the full control effect)
Procedure, shortened: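 Cell-free plates of MEM plus 10% FBS received 23 nL compound or DMSO vehicle; blue-channel (405/460 nm) intensity scored against triamterene as reference fluorophore.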

[17] = qHTS assay to test for compound auto fluorescence at 535 nm (green) in HepG2 cell free culture (AID 720686; active = well fitted curve in the direction sought with a large enough effect in the repeat runs; an effect the other way counts as inactive or inconclusive; also: % is scaled to controls: 0 for no effect and ±100 for the full control effect)
[18] = qHTS assay to test for compound auto fluorescence at 460 nm (blue) in HepG2 cells (AID 720687; active = well fitted curve in the direction sought with a large enough effect in the repeat runs; an effect the other way counts as inactive or inconclusive; also: % is scaled to controls: 0 for no effect and ±100 for the full control effect)
Procedure, shortened: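 Cells (2,000/well in MEM with 10% FBS) attached overnight at 37 C, then were exposed to compound or DMSO for 1 hr at 37 C, 5% CO2. Fluorescence read at Ex/Em 405/460 nm, expressed as triamterene-equivalent signal.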

[19] = qHTS assay to identify small molecule antagonists of the glucocorticoid receptor (GR) signaling pathway - cell viability counter screen (AID 720693; active = well fitted curve in the direction sought with a large enough effect in the repeat runs; an effect the other way counts as inactive or inconclusive; also: potency is read from the fitted curve at half-maximal effect; nearly all actives have a fitted effect of over 55% in size)
[20] = qHTS assay for identifying genotoxic compounds that show differential cytotoxicity against isogenic chicken DT40 cell lines with known DNA damage response pathways - wild type cell line (AID 743012; active = well fitted curve in the direction sought with a large enough effect in the repeat runs; an effect the other way counts as inactive or inconclusive; also: potency is read from the fitted curve at half-maximal effect; nearly all actives have a fitted effect of over 60% in size)
Procedure, shortened: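 300 wt DT40 cells/well; cpd (DMSO) pintool-transferred after ~0.5 h at 37 C/5% CO2; 40 h incubation; CellTiter-Glo added, 30 min RT; luminescence read.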

[21] = qHTS assay for identifying genotoxic compounds that show differential cytotoxicity against isogenic chicken DT40 cell lines with known DNA damage response pathways - Rev3 mutant cell line (AID 743014; active = well fitted curve in the direction sought with a large enough effect in the repeat runs; an effect the other way counts as inactive or inconclusive; also: potency is read from the fitted curve at half-maximal effect; nearly all actives have a fitted effect of over 55% in size)
[22] = qHTS assay for identifying genotoxic compounds that show differential cytotoxicity against isogenic chicken DT40 cell lines with known DNA damage response pathways - Rad54/Ku70 mutant cell line (AID 743015; active = well fitted curve in the direction sought with a large enough effect in the repeat runs; an effect the other way counts as inactive or inconclusive; also: potency is read from the fitted curve at half-maximal effect; nearly all actives have a fitted effect of over 60% in size)
[23] = target: Androgen receptor (Homo sapiens) (UniProt P10275); test: qHTS assay to identify small molecule antagonists of the androgen receptor (AR) signaling pathway (AID 743035; active = well fitted inhibition curve with a large enough effect in the signal ratio in the repeat runs, not every such curve was filed as active; the % refers to the signal ratio; also: potency is read from the fitted curve at half-maximal effect)
Sequence of Androgen receptor (Homo sapiens) (P10275 whole entry, looked up): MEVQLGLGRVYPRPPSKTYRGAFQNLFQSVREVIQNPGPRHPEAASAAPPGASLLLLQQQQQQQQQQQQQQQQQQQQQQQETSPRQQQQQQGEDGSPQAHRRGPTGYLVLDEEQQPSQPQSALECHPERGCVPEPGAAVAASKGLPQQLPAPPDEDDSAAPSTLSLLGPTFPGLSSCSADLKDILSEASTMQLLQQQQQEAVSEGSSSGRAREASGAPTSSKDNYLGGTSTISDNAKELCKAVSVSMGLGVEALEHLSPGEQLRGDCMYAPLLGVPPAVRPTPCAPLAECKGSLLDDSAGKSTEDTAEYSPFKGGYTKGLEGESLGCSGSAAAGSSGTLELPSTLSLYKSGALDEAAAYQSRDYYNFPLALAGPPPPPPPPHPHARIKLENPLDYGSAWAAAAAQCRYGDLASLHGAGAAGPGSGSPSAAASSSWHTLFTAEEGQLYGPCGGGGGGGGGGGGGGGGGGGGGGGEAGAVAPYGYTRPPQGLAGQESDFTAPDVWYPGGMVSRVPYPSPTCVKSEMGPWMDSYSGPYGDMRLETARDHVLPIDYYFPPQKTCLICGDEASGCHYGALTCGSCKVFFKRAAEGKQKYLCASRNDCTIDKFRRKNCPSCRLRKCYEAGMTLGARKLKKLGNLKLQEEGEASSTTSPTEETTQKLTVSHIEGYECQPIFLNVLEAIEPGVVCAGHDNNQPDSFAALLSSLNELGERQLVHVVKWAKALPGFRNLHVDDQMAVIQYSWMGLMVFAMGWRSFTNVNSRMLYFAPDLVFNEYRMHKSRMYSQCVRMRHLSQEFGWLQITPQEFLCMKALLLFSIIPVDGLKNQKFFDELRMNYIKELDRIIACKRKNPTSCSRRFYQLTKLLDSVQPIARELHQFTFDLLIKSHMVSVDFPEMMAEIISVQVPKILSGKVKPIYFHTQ
Procedure, shortened: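 In this cell-based reporter screen, compounds were tested in concentration series against R1881-activated HEK293 cells expressing beta-lactamase under UAS control; after 16 h at 37C, FRET substrate was added and fluorescence read 2 h later.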

[24] = target: Androgen receptor (Homo sapiens) (UniProt P10275); test: qHTS assay to identify small molecule agonists of the androgen receptor (AR) signaling pathway using the MDA cell line (AID 743040; active = well fitted curve in the direction sought with a large enough effect in the repeat runs; an effect the other way counts as inactive or inconclusive; also: % is scaled to controls: 0 for no effect and ±100 for the full control effect; nearly all actives have a fitted effect of over 20% in size)
Procedure, shortened: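 Cell-based luciferase reporter: MDA-kb2, MMTV promoter (AR + GR response elements). 16 h compound exposure at 37C; ONE-Glo, 30 min RT, luminescence.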

[25] = qHTS assay to identify small molecule antagonists of the thyroid receptor (TR) signaling pathway - cell viability counter screen (AID 743064; active = well fitted curve in the direction sought with a large enough effect in the repeat runs; an effect the other way counts as inactive or inconclusive; also: potency is read from the fitted curve at half-maximal effect; nearly all actives have a fitted effect of over 50% in size)
Procedure, shortened: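 GH3.TRE-Luc cells, 4 h pre-plating; cpd + T3 1 nM final; 37 °C 23.5 h; CellTiter-Fluor 30 min; fluorescence read.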

[26] = qHTS assay to identify small molecule antagonists of the thyroid receptor (TR) signaling pathway (AID 743065; active = well fitted curve in the direction sought with a large enough effect in the repeat runs; an effect the other way counts as inactive or inconclusive; also: potency is read from the fitted curve at half-maximal effect; nearly all actives have a fitted effect of over 55% in size)
Procedure, shortened: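 GH3.TRE-Luc rat pituitary cells carrying two TR response elements driving luciferase were plated for 4 h, given compound plus 1 nM T3 (final), and incubated 23.5 h at 37 C. ONE-Glo luminescence measured reporter inhibition; CellTiter-Fluor fluorescence tracked cytotoxicity.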

[27] = qHTS assay to identify small molecule antagonists of the estrogen receptor alpha (ER-alpha) signaling pathway - cell viability counter screen (AID 743074);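 also: HEK293 cells carrying ER-alpha-UAS-bla reporter stimulated with 17beta-estradiol; potency is read from the fitted curve at half-maximal effect; nearly all actives have a fitted effect of over 45% in size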
[28] = qHTS assay to identify small molecule antagonists of the estrogen receptor alpha (ER-alpha) signaling pathway using the BG1 cell line (AID 743080);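 also: BG1 cells stimulated with 17beta-estradiol alongside compound; potency is read from the fitted curve at half-maximal effect; nearly all actives have a fitted effect of over 25% in size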
Procedure, shortened: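 BG1Luc4E2, endogenous ER-alpha, 4xERE-luc; 5 d charcoal-stripped FBS, phenol red free; 24 h plating; cpd + 17beta-estradiol 21.5 h, 37 C/5% CO2; CellTiter-Fluor viability 30 min, then ONE-Glo luciferase 30 min RT.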

Aromatase (Homo sapiens) = Aromatase (Homo sapiens) (UniProt P11511); test: qHTS assay to identify aromatase inhibitors (AID 743083; active = well fitted curve in the direction sought with a large enough effect in the repeat runs; an effect the other way counts as inactive or inconclusive)
Sequence of Aromatase (Homo sapiens) (P11511 whole entry, looked up): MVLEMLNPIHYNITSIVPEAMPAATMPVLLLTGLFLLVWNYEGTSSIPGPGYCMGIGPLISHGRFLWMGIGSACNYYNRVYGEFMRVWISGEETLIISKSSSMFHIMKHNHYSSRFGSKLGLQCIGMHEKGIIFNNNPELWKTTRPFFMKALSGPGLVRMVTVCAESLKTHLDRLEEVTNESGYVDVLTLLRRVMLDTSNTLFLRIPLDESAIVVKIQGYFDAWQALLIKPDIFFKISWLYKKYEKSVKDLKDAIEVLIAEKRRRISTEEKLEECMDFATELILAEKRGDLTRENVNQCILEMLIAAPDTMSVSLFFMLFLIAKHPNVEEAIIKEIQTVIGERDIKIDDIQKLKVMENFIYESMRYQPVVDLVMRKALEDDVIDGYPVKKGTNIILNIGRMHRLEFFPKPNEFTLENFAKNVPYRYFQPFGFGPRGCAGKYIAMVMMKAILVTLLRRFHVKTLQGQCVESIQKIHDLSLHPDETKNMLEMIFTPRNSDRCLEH

[29] = target: Aryl hydrocarbon receptor (Homo sapiens) (UniProt P35869); test: qHTS assay to identify small molecule that activate the aryl hydrocarbon receptor (AhR) signaling pathway (AID 743085; active = well fitted curve in the direction sought with a large enough effect in the repeat runs; an effect the other way counts as inactive or inconclusive; also: potency is read from the fitted curve at half-maximal effect; nearly all actives have a fitted effect of over 15% in size)
Sequence of Aryl hydrocarbon receptor (Homo sapiens) (P35869 whole entry, looked up): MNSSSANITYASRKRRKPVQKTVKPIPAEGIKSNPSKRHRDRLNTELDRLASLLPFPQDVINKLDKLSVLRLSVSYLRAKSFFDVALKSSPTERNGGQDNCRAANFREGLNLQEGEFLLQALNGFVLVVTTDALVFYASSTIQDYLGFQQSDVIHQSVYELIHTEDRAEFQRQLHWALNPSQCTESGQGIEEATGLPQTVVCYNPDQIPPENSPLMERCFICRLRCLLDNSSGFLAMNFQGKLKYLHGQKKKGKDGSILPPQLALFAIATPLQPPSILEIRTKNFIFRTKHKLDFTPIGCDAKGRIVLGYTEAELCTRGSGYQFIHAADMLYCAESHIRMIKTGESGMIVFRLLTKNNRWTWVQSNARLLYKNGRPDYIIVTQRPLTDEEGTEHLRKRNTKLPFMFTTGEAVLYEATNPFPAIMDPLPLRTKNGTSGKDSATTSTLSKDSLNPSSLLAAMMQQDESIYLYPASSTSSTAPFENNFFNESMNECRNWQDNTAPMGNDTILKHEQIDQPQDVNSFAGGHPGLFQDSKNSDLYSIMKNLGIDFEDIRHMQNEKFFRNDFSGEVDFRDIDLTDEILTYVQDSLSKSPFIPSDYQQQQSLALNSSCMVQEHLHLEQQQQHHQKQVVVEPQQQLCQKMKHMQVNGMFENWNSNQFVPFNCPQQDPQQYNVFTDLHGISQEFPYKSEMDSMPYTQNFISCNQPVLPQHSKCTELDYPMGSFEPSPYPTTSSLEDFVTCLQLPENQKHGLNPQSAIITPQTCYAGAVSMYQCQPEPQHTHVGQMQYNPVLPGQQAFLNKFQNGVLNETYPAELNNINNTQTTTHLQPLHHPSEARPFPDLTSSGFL
Procedure, shortened: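 Luminescence read-out: ONE-Glo reagent, 30 min at room temperature, in HG2L7.5c1 HepG2 reporter cells treated 24 h at 37C. Viability was measured beforehand by CellTiter-Fluor fluorescence after 30 min at 37C.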

Nc1cccc(O)c1
inactive: Potency [1] | Potency [2] | Potency [3]

O=C1c2ccccc2C(=O)c2cc(S(=O)(=O)O)ccc21
inactive: Potency [2] | Potency [3]

CCCOC(=O)c1cc(O)c(O)c(O)c1
inactive: Potency [1] | Potency [2] | Potency [3]

CC(C)OB(OC(C)C)OC(C)C
inactive: Potency [1] | Potency [2] | Potency [3]

O=c1[nH]c(=O)c2[nH]c(=O)[nH]c2[nH]1
inactive: activity change, negative = inhibition [1] 2.79% [at 10.5 µM] | activity change, negative = inhibition [2] 6.44% [at 10.5 µM] | activity change, negative = inhibition [3] 21.5% [at 10.5 µM]

C#CC(C)(CC)OC(=O)c1ccccc1C(=O)O (stereo not given)
inactive: Potency [2]

CCOC(C)OCC
inactive: Potency [1] | Potency [2] | Potency [3]

CCCCCc1cc(O)c2c(c1)OC(C)(C)c1ccc(C)cc1-2
active: Potency [5] 11.9 µM | Potency [6] 23.7 µM | Potency [7] 1.68 µM | Potency [19] 13.4 µM | Potency [20] 9.44 µM | Potency [21] 11.9 µM | Potency [22] 11.9 µM | Potency [23] 16.9 µM | Potency [25] 13.3 µM | Potency [26] 13.3 µM | Potency [27] 23.9 µM | Potency [28] 29.8 µM | Potency (Aromatase (Homo sapiens)) 13.3 µM | Potency [29] 3.35 µM
inactive: Potency [4] | Potency [8] | Potency [9] | outcome [10] | Potency [11] | Potency [12] | Potency [13] | outcome [14] | outcome [15] | Potency [16] | Potency [17] | Potency [18] | Potency [24]
